From PubChem BioAssay (Tox21)
Results filed as inconclusive are left out. The source made the active and inactive calls. Calls come from the whole dose curve; as a rule, active = well fitted cell-killing curve with a large enough effect in the repeat runs; inconclusive = weak or mixed curves, or effect the other way; inactive = no such curve, though single readings can be large or run the other way.

Assay: qHTS assay to identify small molecule antagonists of the vitamin D receptor (VDR) signaling pathway - cell viability counter screen (AID 743225); note: nearly all actives have a fitted effect of over 50% in size
Settings: VDR-bla HEK293T viability, CellTiter-Glo luminescence, 16 h; series mostly up to 61 µM; viability change, negative = cytotoxic: at the top concentration
Excerpt: U.S. Tox21 Program National Center for Advancing Translational Sciences [NCATS] NIH Chemical Genomics Center [NCGC] U.S. Environmental Protection Agency [EPA] National Institutes of Environmental Health Sciences [NIEHS] National Toxicology Program [NTP] U.S. Food and Drug Administration [FDA] Tox21 Assay Overview: The vitamin D receptor (VDR), a member of nuclear hormone receptor superfamily, plays a critical role in calcium homeostasis and bone metabolism. It is also involved in cell differentiation and growth, and thrombogenicity. To identify the compounds that inhibit VDR signaling, the VDR-UAS-bla HEK 293T cell line (Invitrogen, Carlsbad, CA, USA) containing a beta-lactamase reporter gene under the control of an upstream activator sequence (UAS) was used to screen the Tox21 10K compound library. The cytotoxicity of the Tox21 compound library against the VDR-bla cell line was tested in parallel by measuring the cell viability using CellTiter-Glo assay (Promega, Madison, WI) in the same wells.
Tox21 Assay Protocol Summary: VDR-bla cells were dispensed at 2,000 cells/5 uL of assay medium per well into black wall/clear-bottom 1536-well plates using a Multidrop Combi (Thermo Fisher Scientific, Waltham, MA) dispenser. After the assay plates were incubated at a 37C and 5% CO2 for 4 h, 23 nL of compounds dissolved in DMSO, positive controls or DMSO only was transferred to the assay plate by a Pintool station (Kalypsys, San Diego, CA), followed by addition of 1 uL of 1-alpha, 25-Dihydroxy Vitamin D3 (3 nM, final concentration in the wells) using a Bioraptr Flying Reagent Dispenser (FRD) workstation (Beckman Coulter, Indianapolis, IN). The plates were incubated at 37C and 5% CO2 for 16 h, and then 1 uL of LiveBLAzerTM B/G FRET substrate was added using a Bioraptr FRD. The plates were incubated at room temperature for 2 h and fluorescence intensity was measured by an Envision plate reader (PerkinElmer, Shelton, CT). For cell viability readout that measures cytotoxicity, 3 ul/well of CellTiter-Glo reagent was added into the assay plates using a Bioraptr FRD. After 30 min incubation at room temperature, the luminescence intensity in the plates was measured using a ViewLux plate reader (PerkinElmer).
% is set by controls: 0 for no effect and ±100 for the full control effect; potency is the fitted concentration of half-maximal effect.

Structure (SMILES)	viability change, negative = cytotoxic	Potency
O=NN(CCCl)C(=O)NCCCl	9.84% (inactive)	
c1ccc(CNc2ncnc3c2ncn3C2CCCCO2)cc1 (stereo not given)	0.617% (inactive)	
O=C1OC[C@H](Cc2cccc(O)c2)[C@H]1Cc1cccc(O)c1	3.06% [at 28.5 µM] (inactive)	
CCCCC[C@H](O)/C=C/[C@H]1[C@H](O)CC(=O)[C@@H]1C/C=C\CCCC(=O)O	0.12% (inactive)	
CCc1ccc(C)cc1	-23.2% (inactive)	
O=C1CC[C@@H](C(=O)O)N1	12.5% (inactive)	
C=CC(=O)O	26% (inactive)	
Cc1ccc2c(c1[N+](=O)[O-])C(=O)c1ccccc1C2=O	4.77% (inactive)	
COc1ccc(CCN(C)CCCN2CCc3cc(OC)c(OC)cc3CC2=O)cc1OC	0% (inactive)	
CC(=O)NCCO	5.05% (inactive)	
O=C(C(=O)c1ccco1)c1ccco1	1.65% [at 78.8 µM] (inactive)	
C[C@@H]1C[C@H]2[C@@H]3CCC4=CC(=O)C=C[C@]4(C)[C@@]3(F)[C@@H](O)C[C@]2(C)[C@@]1(O)C(=O)COP(=O)(O)O	4.77% (inactive)	
O[C@@H](CNC[C@H](O)[C@H]1CCc2cc(F)ccc2O1)[C@@H]1CCc2cc(F)ccc2O1		21.3 µM (active)
O=C(O)CCC(=O)OC[C@@H](NC(=O)C(Cl)Cl)[C@H](O)c1ccc([N+](=O)[O-])cc1	-3.72% (inactive)	
CCN(CC)CCOc1ccccc1C(=O)CCc1ccccc1	-16.9% (inactive)	
O=C(O)CCS	0.839% [at 78.8 µM] (inactive)	
COC(=O)Nc1nc2ccc(C(=O)C3CC3)cc2[nH]1	-18.2% (inactive)	
COc1ccc(C(=O)NCc2ccc(OCCN(C)C)cc2)cc1OC	1.54% (inactive)	
O=C(O)c1cccc(C[C@@H]2COc3ccc(OCc4nc5cc(F)ccc5s4)cc3[C@@H]2O)c1	2.91% (inactive)	
CCCc1nc2c(C)cc(-c3nc4ccccc4n3C)cc2n1Cc1ccc(-c2ccccc2C(=O)O)cc1	1.13% (inactive)	

Structure (SMILES)	viability change, negative = cytotoxic	Potency
CC[C@H]1OC(=O)[C@H](C)[C@@H](O[C@H]2C[C@@](C)(OC)[C@@H](O)[C@H](C)O2)[C@H](C)[C@@H](O[C@@H]2O[C@H](C)C[C@H](N(C)C)[C@H]2O)[C@](C)(O)C[C@@H](C)CN(C)[C@H](C)[C@@H](O)[C@]1(C)O		2.9 µM (active)
COC(OC)OC	18.6% (inactive)	
CC(=O)OC(C)C[N+](C)(C)C (stereo not given)	0.966% (inactive)	
CCCCCCCC(=O)OCCCCCC	-15.7% (inactive)	
Cc1ccc(N(CC2=NCCN2)c2cccc(O)c2)cc1	0.157% (inactive)	
CCCCCCCC/C=C/C(=O)O	-7.8% (inactive)	
Nc1c(Cl)cc(Cl)cc1[N+](=O)[O-]	2.81% (inactive)	
CNS(=O)(=O)c1cc(C(=O)N2CCC(CCN3C4CCC3CC(n3c(C)nc5ccccc53)C4)(c3cccc(F)c3)CC2)c(Cl)cc1F (stereo not given)		13.8 µM (active)
CCOc1ncc(F)c(=O)[nH]1	19.6% (inactive)	
CC(C)c1ccc(C#N)cc1	0.112% (inactive)	
Cc1c[nH]c2ccccc12	-0.457% (inactive)	
COC(=O)CC(C(C)=O)C(=O)OC (stereo not given)	2.58% (inactive)	
O=C(O)c1ccc(O)cc1O	-5.88% [at 78.8 µM] (inactive)	
CC(C)Cc1ccc(CC(=O)O)cc1	1.55% (inactive)	
O=C(c1ccccc1)C1CCC1	5.13% (inactive)	
CC(C)(C)CCCCCCOC(=O)c1ccccc1C(=O)OCCCCCCC(C)(C)C	13.5% (inactive)	
O=C(/C=C/c1ccc([N+](=O)[O-])cc1)c1ccccc1	-0.731% (inactive)	
c1ccc(CCCc2ccncc2)cc1	0.885% (inactive)	
CCCC(=O)OC(=O)CCC	6.44% [at 78.8 µM] (inactive)	
O=C(Nc1ccc(C(=O)O)c(O)c1)c1ccccc1	2.43% (inactive)	
